Records with an inconclusive call do not appear. Calls of active or inactive are those of the source. Calls come from the whole dose curve; as a rule, active = well fitted curve in the direction sought with a large enough effect; inconclusive = small, poorly fitted or top-dose-only effect, or another doubt; inactive = no such curve, though single readings can be large; an effect the other way counts as inactive or inconclusive.
Key:
[1] = target: Cellular tumor antigen p53 (Homo sapiens) (UniProt P04637); test: Primary qHTS for small molecule compounds that upregulate eGFP-tagged delta133p53alpha (in N-terminal) cells. (AID 2060322); details: NCI-H358 eGFP-delta133p53alpha fluorescence, 24 h; activation: hits give high values; note: nearly all actives have a fitted effect of over 75% in size; note: potency is the fitted concentration of half-maximal effect;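 for activation: series mostly up to about 56 µM; 0% = DMSO vehicle and 100% = reference activator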
Outline: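 NCI-H358 cells pre-induced 24 h with 10 ng/ml doxycycline to express N-terminal eGFP-delta133p53alpha, then dosed 24 h at 37C without doxycycline; fixed, Hoechst-stained, GFP intensity by laser scanning cytometry, normalized to DMSO (0%) and 57.5 uM 5-azacytidine (100%).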

[2] = target: Aldehyde dehydrogenase, mitochondrial (Homo sapiens) (UniProt P05091); test: qHTS for Inhibitors of the Aldehyde Dehydrogenase Family (ALDH2) Primary screen (AID 2061308);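 note: plate controls were vehicle for no effect and reference inhibitor for full effect; nearly all actives have a fitted effect of over 55% in size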
[3] = target: Retinaldehyde dehydrogenase 3 (Homo sapiens) (UniProt P47895); test: qHTS for Inhibitors of the Aldehyde Dehydrogenase Family (ALDH1A3) Validation screen (AID 2061312); note: % is set by controls: 0 for no effect and ±100 for the full control effect; nearly all actives have a fitted effect of over 45% in size
[4] = target: Retinaldehyde dehydrogenase 3 (Homo sapiens) (UniProt P47895); test: qHTS for Inhibitors of the Aldehyde Dehydrogenase Family (ALDH1A3) Primary screen (AID 2061315);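 note: plate controls were DMSO vehicle for no effect and reference inhibitor for full effect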

Sequence of Cellular tumor antigen p53 (Homo sapiens) (P04637 whole entry, looked up): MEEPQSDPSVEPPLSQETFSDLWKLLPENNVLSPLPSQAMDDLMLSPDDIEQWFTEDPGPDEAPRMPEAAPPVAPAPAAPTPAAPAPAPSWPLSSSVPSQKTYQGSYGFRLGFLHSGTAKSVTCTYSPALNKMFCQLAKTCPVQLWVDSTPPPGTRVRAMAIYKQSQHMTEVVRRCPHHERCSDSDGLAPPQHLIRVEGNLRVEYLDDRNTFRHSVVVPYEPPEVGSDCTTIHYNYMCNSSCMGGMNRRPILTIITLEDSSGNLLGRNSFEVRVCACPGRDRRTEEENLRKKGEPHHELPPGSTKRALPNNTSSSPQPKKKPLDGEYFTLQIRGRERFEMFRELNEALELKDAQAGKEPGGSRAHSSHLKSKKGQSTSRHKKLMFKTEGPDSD

CCOC(=O)c1ccc(N(C)c2csc(-c3ccccc3)n2)cc1
inactive: activation [1] 0% | Potency [2] | Potency [3] | Potency [4]

CCOc1c2c(c(OCC)c3ccccc13)C(=O)N(c1ccc(CC(=O)NS(=O)(=O)c3ccccc3)cc1)C2
inactive: activation [1] -25.3% | Potency [2] | Potency [3] | Potency [4]

COc1cc(CCc2cc(NC(=O)c3ccc(N4CC(C)NC(C)C4)cc3)n[nH]2)cc(OC)c1 (stereo unspecified)
inactive: activation [1] 3.34% | Potency [2] | Potency [3] | Potency [4]

Cc1oc2ccccc2c1CNC(=O)NCc1cccs1
inactive: activation [1] -8.59% | Potency [2] | Potency [3] | Potency [4]

CC(C)c1nc(-c2ccc(NC(=O)Nc3cccc(C(F)(F)F)c3)c3ccccc23)c2c(N)nccn12
inactive: Potency [2] | Potency [3] | Potency [4]
active: Potency [1] 26.9 µM

CC(C)c1ccccc1OC(=O)NCCc1ccc2ccccc2c1
inactive: activation [1] 2.39% | Potency [2] | Potency [3] | Potency [4]

CC(C)(C)c1ccc2c(c1)CC[C@H]2NC(=O)Nc1cccc2[nH]ncc12
inactive: activation [1] -6.68% | Potency [2] | Potency [3] | Potency [4]

CN(C)CC(c1ccc(O)cc1)C1(O)CCCCC1 (stereo unspecified)
inactive: activation [1] -9.55% | Potency [2] | Potency [3] | Potency [4]

Cc1nc2ccccc2c(-c2ccc3c4c(ccnc24)CCO3)c1[C@H](OC(C)(C)C)C(=O)O
inactive: activation [1] 0.955% | Potency [2] | Potency [3] | Potency [4]

— PubChem BioAssay (NCATS)
